According to PubChem BioAssay (NCATS):

Test: qHTS profiling of the MIPE4 collection as inhibitors of Plasmodium falciparum (3D7) proliferation (AID 743344);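 note: scaled between DMSO vehicle wells and 0.29 µM artemisinin as full inhibition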
Settings: P. falciparum 3D7 in erythrocytes, SYBR Green DNA fluorescence, 72 h; at 28.5 µM unless noted
Summary of the method: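 Parasite DNA was quantified by SYBR Green I fluorescence (ex 485, em 535 nm) after overnight lysis in saponin/Triton buffer at room temperature. Cultures at 0.3% parasitemia and 2.5% hematocrit were first exposed to compound for 72 h at 37 C; signals were normalised to artemisinin (0.29 uM) and vehicle wells.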

Row | Structure (SMILES) | parasite growth, % of DMSO control
1 | O=C(Nc1cccc(Br)c1)c1cccc(S(=O)(=O)N2CCCCCC2)c1 | 55.6%
2 | CCCCCCCCCCCC1=C(O)C(=O)C=C(O)C1=O | 54.7%
3 | Cc1c(O)cccc1C(=O)N[C@@H](CSc1ccccc1)[C@H](O)CN1C[C@H]2CCCC[C@@H]2C[C@@H]1C(=O)NC(C)(C)C | 10.1%
4 | CNC(=O)c1ccc2cc(C3(O)CCn4cncc43)ccc2c1 (stereo unspecified) | 84.5%
5 | Cc1cccc(Nc2nc(-c3ccncc3)cs2)c1 | 29.1%
6 | O=C1NC(=O)C(=Cc2ccc3nccnc3c2)S1 | 56.7% [at 9.64 µM]
7 | Cc1nnc(C(C)C)n1C1C[C@H]2CC[C@@H](C1)N2CC[C@H](NC(=O)C1CCC(F)(F)CC1)c1ccccc1 (stereo partly specified) | 69.7%
8 | O=c1ccn([C@@H]2O[C@H](CO)[C@H](O)[C@H]2O)c(=O)[nH]1 | 92.2%
9 | C[C@]12CC[C@@H]3c4ccc(O)cc4C[C@@H](CCCCCCCCCS(=O)CCCC(F)(F)C(F)(F)F)[C@H]3[C@H]1CC[C@H]2O (stereo partly specified) | 5.44%
10 | O=C1NC(=O)C(=Cc2cccc(C(F)(F)F)c2)S1 | 88.5%
11 | O=c1cc(-c2ccccc2)oc2cc(O)cc(O)c12 | 48.1%
12 | COC[C@@H](c1ccc(C(F)(F)F)cc1)N1CCN(C2(C)CCN(C(=O)c3c(C)ncnc3C)CC2)C[C@H]1C | 31.8%
13 | COc1cccc([C@@H](C)NCCCc2ccccc2Cl)c1 | 6.27%
14 | CN(C)CCC=C1c2ccccc2COc2ccc(CC(=O)O)cc21 | 91.3%
15 | NC(=O)c1ccc2nc(-c3ccc(Oc4ccc(Cl)cc4)cc3)[nH]c2c1 | 48.1%
16 | COc1cc(N2CCC(N3CCN(C)CC3)CC2)ccc1Nc1ncnc(Nc2ccccc2S(=O)(=O)C(C)C)n1 | 8.76%

Row | Structure (SMILES) | parasite growth, % of DMSO control
17 | O=C1c2ccccc2-[n+]2ccc3c([nH]c4ccccc43)c21 | 16.3%
18 | CO[C@H]1C[C@@H]2CC[C@@H](C)[C@@](O)(O2)C(=O)C(=O)N2CCCC[C@@H]2C(=O)O[C@H]([C@H](C)C[C@@H]2CC[C@H](OP(C)(C)=O)[C@H](OC)C2)CC(=O)[C@H](C)C=C(C)[C@@H](O)[C@@H](OC)C(=O)[C@H](C)C[C@H](C)C=CC=CC=C1C | 4.92%
19 | O=C1C[C@@H](c2ccc(O)cc2)Oc2cc(O)cc(O)c21 | 20%
20 | O=C(Nc1c(Cl)cncc1Cl)c1ccc(OC(F)F)c(OCC2CC2)c1 | 109%
21 | CC(C)(C)OC(=O)N[C@H]1CCCCCC=C[C@@H]2C[C@@]2(C(=O)NS(=O)(=O)C2CC2)NC(=O)[C@@H]2C[C@@H](OC(=O)N3Cc4cccc(F)c4C3)CN2C1=O | 11.7%
22 | CC(=NNC(=S)N1CCC1)c1ccccn1 | 5.99%
23 | CC=C(C)C(=O)O[C@H]1C(C)=C[C@]23C(=O)[C@@H](C=C(CO)[C@@H](O)[C@]12O)[C@H]1[C@@H](C[C@H]3C)C1(C)C | 18.7%
24 | CN(C[C@@H]1COCCO1)S(=O)(=O)Nc1ccc2ccc3ncc(-c4cnn(C)c4)cc3c(=O)c2c1 | 13.4%
25 | O=C(OCC#CCSc1nnc(-c2cccc3ccccc23)o1)c1cc2ccccc2s1 | 49.1%
26 | NC[C@@H]1O[C@@H](O[C@H]2[C@@H](O)[C@H](O[C@@H]3[C@@H](O)[C@@H](N)C[C@H](N)[C@H]3O[C@H]3O[C@H](CN)[C@@H](O)[C@@H](O)[C@H]3N)O[C@H]2CO)[C@H](N)[C@@H](O)[C@@H]1O | 88%
27 | Cc1nc(N)sc1-c1ccnc(Nc2ccc(N3CCOCC3)cc2)n1 | 6.44%
28 | Oc1ccc(C2CCN(c3ccnc4ccccc34)CC2)cc1O | 6.17%
29 | CC1(C)O[C@H]2C[C@@H]3[C@H]4CCC5=CC(=O)C=C[C@]5(C)[C@@]4(F)[C@@H](O)C[C@]3(C)[C@]2(C(=O)CO)O1 | 38.4%
30 | O=C(NC1CCOCC1)c1ccc(-c2cc(-c3cn[nH]c3-c3ccccn3)ccn2)cc1 | 17.3%
31 | N#CC1(c2ccc(NC(=O)c3cccnc3NCc3ccncc3)cc2)CCCC1 | 18.4%
